Screening results as filed in PubChem.
Compounds with a hit are over-represented: about 19% of the library has one in this group of screens.
HT1080NT lethal: kills 2HG-producing HT-1080-NT fibrosarcoma cells; HT-1080-NT fibrosarcoma viability, CellTiter-Glo ATP luminescence, 48 h; Potency, µM (doses to about 46.1 µM), without a hit: at the highest dose activity, negative = less viability, most hits filed as cytotoxic; 360,000 compounds, 1.6% hits;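 also: NT is the 2HG producing partner of a matched IDH1 knockdown line; potency is read from the fitted curve at half-maximal effect; 0% = DMSO-treated cells and -100% = media-only wells without cells; nearly all actives have a fitted effect of over 55% in size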
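Fibrosarcoma NT cells, 750 per well in 5% FBS RPMI, were exposed to compound for 48 hours. Viability: CellTiter-Glo luminescence.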
DT40 TDP1 no CPT: qHTS for Inhibitors of human tyrosyl-DNA phosphodiesterase 1 (TDP1): qHTS in cells in absence of CPT. DT40 Tdp1-/- hTDP1 cells, no CPT, ATP luminescence, 48 h. Potency, µM (highest dose often 46.2 µM), for inactives: top-dose activity change, negative = growth inhibition, most hits filed as inhibitors. 420,000 compounds, 15% hits. AID 686978, 2013; also: potency is read from the fitted curve at half-maximal effect; nearly all actives have a fitted effect of over 55% in size
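Growth of hTDP1-complemented DT40 Tdp1-knockout cells is measured by ATP luminescence after at least 48 hr compound exposure at 37 °C, with DMSO substituting for the 20 nM CPT used in the parallel screen.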
DT40 TDP1 CPT: growth inhibition of DT40 Tdp1-/-;hTDP1 cells with camptothecin (screen for TDP1 inhibitors); chicken DT40 Tdp1-/-;hTDP1 cells + 20 nM CPT, ATP luminescence, 48 h; Potency, µM (series often up to 46.2 µM), inactives show at the highest dose activity change, negative = growth inhibition, hits mostly inhibitors; 420,000 compounds, 12% hits; also: potency is read from the fitted curve at half-maximal effect; nearly all actives have a fitted effect of over 55% in size
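Chicken DT40 Tdp1-/- cells stably complemented with human TDP1 were seeded at 400 cells/well in medium containing 20 nM camptothecin, exposed to pin-transferred compounds, and grown at 37 °C for at least 48 hr. Viability was read as ATP luminescence.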
IL-1B inflam inh: inhibitors of inflammasome signaling (IL-1 beta secretion); THP-1 LPS/ATP IL-1B secretion, AlphaLISA, 16 h; stronger effect = lower value; activity change, % at 57.5 µM; 360,000 compounds, 4.7% hits; AID 743279; in the data active = activity change below about -50%; inconclusive = mostly about -30% to -49%
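Secreted IL-1B measured by AlphaLISA bead assay after 16 h compound exposure of THP-1 cells; compounds (final up to 57.5 uM) added 1 h before LPS (250 ng/mL) and ATP (1.25 mM) stimulation; lower signal means less secretion.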
HT1080 IDH1KD tx: kills HT-1080 cells with IDH1 knockdown. HT-1080 IDH1 knockdown viability, ATP luminescence, 48 h. Potency, µM (titrated, usually from 46.1 µM), for inactives: at the top dose activity, negative = toxicity, usual class: cytotoxic. 360,000 compounds, 2% hits. AID 686971;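 also: potency is read from the fitted curve at half-maximal effect; 0% = DMSO wells and -100% = cell-free medium wells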
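IDH1KD HT-1080 cells, 750/well, RPMI + 5% FBS; compound pinned after 2 h settling; 48 h, 37 °C; CellTiter-Glo luminescence; % activity normalised to DMSO and no-cell wells; curves fitted, classed by r2 and efficacy.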
Numbers without * were called inactive; i = inactive; u = inconclusive; x = not tested or not shown; [ ] = remark or other dose. Unless noted, calls follow the shape of the dose curve; as a rule, active = well fitted curve in the direction sought with a large enough effect; inconclusive = small, poorly fitted or top-dose-only effect, or another doubt; inactive = no such curve, though single readings can be large; an effect the other way counts as inactive or inconclusive. Unless noted, % is scaled to controls: 0 for no effect and ±100 for the full control effect.

SMILES | HT1080NT lethal | DT40 TDP1 no CPT | DT40 TDP1 CPT | IL-1B inflam inh | HT1080 IDH1KD tx
CCCCCN1C=CC(=C2C(=O)c3ccccc3C2=O)C=C1 | 23µM* | u | 13µM* | -18 | 9.2µM*
CC(=O)N1CCC(=NNc2ccnc3cc(Cl)ccc23)CC1 | -1% | -6% | -12% | 40 | -10%
Cc1ccc(CN(C(=O)COc2ccc(Br)cc2)c2ccccn2)o1 | x | 16µM* | u | x | x
O=C(N/N=C/c1cccs1)c1ccc2ncccc2c1 | -5% | -2% | 1% | -21 | -21%
COc1ccc([N+](=O)[O-])cc1NCC(=O)Nc1cc(S(=O)(=O)N2CCCCC2)ccc1C | -10% | 23µM* | 15µM* | -1 | 5%
NC(=O)c1nsc(C(=O)N(Cc2ccco2)C(C(=O)NCc2ccc(F)cc2)c2ccc(O)cc2)c1N (centres undefined) | -15% | u | 16µM* | u | 1%
COc1ccc(NC(=O)c2ccco2)cc1NC(=O)c1ccc(C)cc1 | -4% | u | -14% | -5 | -4%
Cc1ccc(C)c(S(=O)(=O)N2CCCCC2CCNC(=O)C(=O)NC2CCCC2)c1 (centres undefined) | -1% | 16µM* | u | 7 | -22%
Cc1ccc(NC2CCCN(C(=O)c3cccc4nccnc34)C2)cc1C (centres undefined) | 7% | -4% | 0% | i | 15%
CC(C)(C)OC(=O)C[C@@H]1C/C=C\C[C@H](CC(=O)N(CCO)Cc2ccccc2)C(=O)N[C@H](Cc2ccccc2)COC1=O | -1% | 23µM* | u | -19 | -1%
CC(=O)c1cccc(Nc2nc(-c3ccccc3)nc3ccccc23)c1 | -4% | u | u | -22 | u
O=C(O)c1ccc(/C=N/NC(=S)NCCN2CCOCC2)cc1 | 12% | -19% | 5% | 16 | 11%
O=C1C=C(NCCc2cc(Br)c(O)c(Br)c2)C(=O)c2ncccc21 | u | 2.1µM* | 1.2µM* | -105* | 10µM*
CCOC(=O)c1c(C)[nH]c(C)c1C(=O)COC(=O)/C=C/c1ccc(Cl)cc1 | 2% | u | u | -5 | 0%
COc1ccccc1CNS(=O)(=O)c1ccc(-n2cnnn2)c(OC)c1 | -1% | -13% | -3% | 33 | -2%
CCCCNS(=O)(=O)c1ccc(S(=O)(=O)NCc2ccncc2)cc1 | u | 7.3µM* | 4.1µM* | u | 2%[9.24 µM]
CN1CCN(C(=O)c2ccc3c(c2)N(Cc2c(F)cccc2Cl)C(=O)c2ccccc2S3)CC1 | x | 23µM* | u | x | x
CCCCc1ccc(NC(=S)NCCc2ccc(F)cc2)cc1 | u | u | u | -110* | u
O=C(CCCOc1cccc(Br)c1)NCCOc1ccccc1 | -9% | -5% | 1% | -7 | -4%
O=CN1c2ccccc2CSc2ccccc21 | -2% | -16% | -18% | 14 | 16%
Cc1nnc(NC(=O)CSc2nnc(CNC(=O)c3ccc(S(=O)(=O)N(C)C)cc3)o2)s1 | 12% | 1% | 1% | 4 | 16%
CCOc1ccc2nc(NS(=O)(=O)c3ccc(NC(C)=O)cc3)sc2c1 | 2% | -17% | -5% | 18 | 15%
CCOC(=O)c1c(C)nc2ccccc2c1-c1ccccc1 | -3% | 18µM* | u | -1 | -16%
S=C(N/N=C/c1cccc2ccccc12)Nc1cccc(Cl)c1 | -5% | u | -6% | 35 | 8%
COc1ccc(-c2nc(SCC(=O)NC3CCCC3)c(-c3ccc(OC)cc3)[nH]2)cc1 | -2% | 16µM* | u | -11 | 0%
SMILES | HT1080NT lethal | DT40 TDP1 no CPT | DT40 TDP1 CPT | IL-1B inflam inh | HT1080 IDH1KD tx
CCN(CC)CCNc1ccc(CO)c2sc3ccccc3c(=O)c12 | 12µM* | 1.2µM* | 0.58µM* | -105* | 21µM*
COc1ccccc1NC(=O)c1cc(-c2cc(OC)c(OC)c(OC)c2)nc2ccccc12 | -12% | 7.3µM* | 9.2µM* | -3 | -7%
CCN(C(=O)CSc1nnc(-c2cccs2)o1)C1CCS(=O)(=O)C1 (centres undefined) | 2% | 4% | -1% | 34 | 0%
Cc1ccc(-c2nnc(-c3ccc(NC(=O)Cc4cccs4)cc3)o2)cc1 | u | 18µM* | 15µM* | 18 | u
O=C(Nc1ccc(-c2ccco2)cc1)C1CCCN(Cc2ccc(CO)o2)C1 (centres undefined) | -1% | u | u | -12 | -13%
COc1nn(-c2ccccc2)c(=O)c(Cl)c1Cl | 12µM* | 4.6µM* | 5.2µM* | -96* | 13µM*
COc1ccc(CN2CCN(Cc3c[nH]c4ccccc34)CC2CCO)cc1C (centres undefined) | -26% | 9.2µM* | 6.5µM* | u | -16%
Cc1cc(C)nc(N2CCC(C(=O)NCCc3ccc(F)cc3)CC2)n1 | 1% | 9.2µM* | 16µM* | 42 | 0%
C/C(O)=C(\C#N)c1nnc2n1CCCCC2 | 0% | 10% | 21% | 11 | 1%[9.24 µM]
Cc1[nH]c(=O)[nH]c(=O)c1S(=O)(=O)Nc1ccc(Br)cc1F | -1% | 1% | 0% | 5 | 10%
CC1(C)CC(=O)CC(C2(O)C(=O)N(Cc3ccccc3)c3ccccc32)O1 (centres undefined) | -4% | 1.8µM* | 2.6µM* | 21 | -2%
O=C(Nc1cccc(-c2nc3ccccc3[nH]2)c1)c1cccc(NC(=O)c2ccco2)c1 | u | 18µM* | 16µM* | -95* | u
CC1=C(CO)C(=O)OC([C@@H](C)C2CC[C@H]3C4C[C@H]5O[C@]56[C@@H](O)C=CC(=O)[C@]6(C)C4CC[C@]23C)C1 (some centres undefined) | 21µM* | 1.3µM* | 1.5µM* | -107* | 18µM*
CCOC(=O)C1=C(C)Nc2ncnn2C1c1cc(Br)ccc1F (centres undefined) | -8% | 26µM* | u | 13 | u
COc1cccc(CC(=O)NCC2Cc3cc(Cl)cc(-c4ncccn4)c3O2)c1 (centres undefined) | x | -28% | u | x | x
CC(=O)c1cccc(NC(=S)NC(=O)c2ccc(Br)cc2)c1 | 1% | -13% | -5% | 6 | 1%
O=C(Nc1nc(-c2ccc(F)cc2)cs1)C1CCN(C(=O)c2ccc(F)cc2)CC1 | u | 5.8µM* | 6.5µM* | -84* | -28%
Cc1cc(OCC(=O)NNC(=S)NC(=O)c2cccs2)ccc1Cl | u | u | u | 4 | u
CS(=O)(=O)N(CC(=O)NCc1ccco1)c1ccc(OCc2ccccc2)cc1 | -1% | -5% | -5% | -8 | -17%
COC(=O)c1nc(-c2ccc(C)cc2)[nH]c1C(C)(C)C | -4% | -26% | -20% | u | -2%
